Hits are enriched below; roughly 3.4% of the tested compounds scored in any of these assays.
p47phox inh = p47phox/p22phox peptide binding inhibitors, primary screen, biochemical, uHTS, NADPH oxidase regulatory subunit. Neutrophil cytosol factor 1 (Homo sapiens), P14598. inhibition, % at 24.7 µM. AID 1274, 2008. hit rate 0.53% among 220,000. fluorescence polarization, 2 h;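 active means inhibition above about 30%, limit read from the data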
Target sequence (P14598 whole entry, looked up): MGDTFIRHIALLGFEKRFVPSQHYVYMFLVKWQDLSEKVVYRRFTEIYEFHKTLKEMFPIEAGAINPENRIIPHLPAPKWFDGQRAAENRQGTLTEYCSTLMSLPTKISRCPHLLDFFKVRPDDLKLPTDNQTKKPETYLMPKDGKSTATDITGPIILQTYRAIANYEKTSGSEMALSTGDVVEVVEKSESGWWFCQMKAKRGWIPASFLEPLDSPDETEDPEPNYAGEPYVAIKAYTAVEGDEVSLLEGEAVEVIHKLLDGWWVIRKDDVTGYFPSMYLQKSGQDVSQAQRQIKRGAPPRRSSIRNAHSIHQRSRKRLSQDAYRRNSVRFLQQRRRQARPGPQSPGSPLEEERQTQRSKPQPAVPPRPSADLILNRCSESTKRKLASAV
Calpain2 inh = inhibitors of pig calpain II, primary screen, biochemical, fluorogenic peptide substrate, 1536-well; purified calpain II, 30 min; inhibition, % at 16 µM; hit rate 0.37% among 220,000; AID 1236, 2008;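 active means inhibition above about 50%, limit read from the data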
Mcl-1 Bim block = inhibitors of Bim peptide binding to Mcl-1, primary screen, biochemical, bead-based flow cytometry, multiplex. Induced myeloid leukemia cell differentiation protein Mcl-1 (Homo sapiens), Q07820. Bim peptide-Mcl-1 binding. inhibition, % at 10 µM. hit rate 0.1% among 190,000. AID 1009, 2008; in the data active means inhibition above about 40%
Mcl1 Noxa PPI = Mcl-1/Noxa binding inhibitors, primary screen, biochemical, TR-FRET, 1536-well. hit rate 1.5% among 220,000. inhibition, % at 21.7 µM. Induced myeloid leukemia cell differentiation protein Mcl-1 (Homo sapiens), Q07820. TR-FRET Mcl-1/Noxa peptide binding, 2 h;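 active means compounds that cut the protein-peptide binding signal by more than 50% relative to plate controls in a single-dose test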;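 further: His-tagged Mcl-1 with rhodamine Noxa BH3 peptide and terbium anti-His antibody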
Mcl1-Bid inh = Mcl-1/Bid binding inhibitors, primary screen, biochemical, TR-FRET, 1536-well. TR-FRET Mcl-1/Bid-Dy647 peptide binding. inhibition, % at 21.7 µM. hit rate 0.97% among 220,000. AID 1021, 2008;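 active means compounds that cut the binding signal by more than half at the single screening dose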;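 further: His-tagged Mcl-1 with europium anti-His antibody binding Bid BH3 peptide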
14-3-3 Bad inh = inhibitors of 14-3-3 zeta/Bad binding, primary screen, biochemical, TR-FRET, bovine 14-3-3 zeta; 14-3-3 protein zeta/delta (Bos taurus), P63103; TR-FRET 14-3-3zeta/Dy647-pBad peptide displacement, 1 h; inhibition, % at 21.7 µM; hit rate 0.71% among 220,000;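 active means inhibition above about 70%, limit read from the data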
Large screens that a line does not name were inactive; [ ] = another dose, or the depositor's remark.

COc1cc(/C=C(\C#N)c2nc3c(s2)CCCC3)ccc1O	Mcl1 Noxa PPI 51.0
O=C(NC1CCCC1)C1CC(c2ccc(F)cc2)=NO1 (stereo unspecified)	p47phox inh 60.2
CCOc1cc(S(=O)(=O)Nc2ccccc2CC)ccc1Cl	Mcl1 Noxa PPI 56
CCOC(=O)C1=C(C)NC(=O)C(C(N)=O)C12CCCCC2 (stereo unspecified)	Mcl1 Noxa PPI 56.9
CCCN1CCN(CCCNC(=S)Nc2ccc(OC)cc2)CC1	none
COc1cc(SC)ccc1C(=O)NCCOc1ccc(C)c(C)c1	none
Cc1ccc(S(=O)(=O)N(CC(=O)N/N=C/c2cccc(Cl)c2)c2cccc3cccnc23)cc1	Mcl1-Bid inh 86
CCn1c(SCC(=O)Nc2ccc3c(c2)oc2ccccc23)nnc1-c1ccc(N)cc1	Mcl1 Noxa PPI 55.8, Mcl1-Bid inh 58.3
Cc1ccc(N(C(=O)Cn2nnc(-c3ccc(F)cc3)n2)C(C(=O)NC(C)(C)C)c2ccncc2)cc1 (stereo unspecified)	none
O=C(c1cccc(N2C(=O)C3C4C=CC(C4)C3C2=O)c1)N1CCN(c2ccccc2)CC1 (stereo unspecified)	none
CC(OC(=O)CCc1nc2ccccc2c(=O)[nH]1)C(=O)c1ccc(C(C)(C)C)cc1 (stereo unspecified)	none
CC[n+]1ccc(C[n+]2ccccc2)c2ccccc21	p47phox inh 78.8
Cc1ccc(-c2ccc(/C=N/NC(=S)Nc3ccccc3)o2)cc1[N+](=O)[O-]	none
COc1ccc2c(c1)c(=O)oc1cc(OCC(=O)N3CCc4ccccc4C3)ccc12	Mcl1 Noxa PPI 58.0, Mcl1-Bid inh 52.9
Cc1ccc(NC(=S)NC2CC3CCC(C2)N3Cc2ccco2)c(C)c1 (stereo unspecified)	p47phox inh 37.5
COc1ccc(-c2nc3c(-c4ccc(F)cc4)cnn3cc2C)cc1F	none
COc1cc(/C=C2/C(=O)c3cccc([N+](=O)[O-])c3C2=O)c(Br)cc1O	Mcl1 Noxa PPI 88
O=C1C(C=NCc2cccnc2)=C(O)c2ccccc21	none
O=C(Nc1cccc(-c2nc3ncccc3o2)c1)c1sc2ccccc2c1Cl	p47phox inh 66.7
Nc1cc(N)nc(SCC(=O)c2ccc3c(c2)NC(=O)CO3)n1	none
Brc1ccc(OCCCN2CCOCC2)cc1	Mcl1-Bid inh 65
O=C(CN1c2cccc3cccc(c23)S1(=O)=O)Nc1ccc(S(=O)(=O)N2CCOCC2)cc1	none
CCCC(=O)Nc1ccc2c(c1)nc(CCN1CCCCC1)n2C	none (no result: Mcl-1 Bim block)
O=C(C1CCC(=O)N1Cc1cccs1)N1CCOCC1 (stereo unspecified)	none
CCN(CC)c1ccc(/C=N/NC(=S)NC)c(O)c1	none (no result: p47phox inh)
COc1ccc(N2CSC3=C(C#N)C(c4cc(OC)ccc4OC)CC(=O)N3C2)c(OC)c1 (stereo unspecified)	none
CCCCc1nc2cc(Cl)ccc2o1	none
COc1ccccc1/C=C/CN1CC(C)OC(C)C1 (stereo unspecified)	14-3-3 Bad inh 79.3
CC(NCc1ccccc1)C1COc2ccccc2O1 (stereo unspecified)	Mcl1-Bid inh 60 (no result: Mcl1 Noxa PPI)
O=C(Cc1ccc(Nc2nc3ccc(Br)cc3[nH]2)cc1)NCCc1cccs1	none
CCCn1c(NCc2ccc3c(c2)OCO3)nc2ccccc21	none
Cc1cccc(NC(=S)NC2CC3CCC(C2)N3Cc2ccco2)c1C (stereo unspecified)	none
COc1ccc(Cl)cc1NC(=O)C(OC)c1ccccc1 (stereo unspecified)	14-3-3 Bad inh 86.8
Cc1ccc(C(=O)NCc2ccco2)cc1Br	none
O=C(Nc1cccc(S(=O)(=O)NC2=NCCCCC2)c1)c1cc(-c2ccncc2)nc2ccccc12	Mcl1 Noxa PPI 54
CCc1nc(Nc2ccncc2)c2oc3ccccc3c2n1	none (no result: p47phox inh, Calpain2 inh, Mcl1 Noxa PPI, Mcl1-Bid inh, 14-3-3 Bad inh)
CC(=O)Nc1ccc(C(=O)OCC(=O)NC(=O)NC2CCCCC2)cc1	p47phox inh 133
COc1nccc(Nc2ccccc2)c1C#N	p47phox inh 44 (no result: 14-3-3 Bad inh)
CC(C)(C=O)C1=CC(=O)c2ccccc2C1=O	Mcl1 Noxa PPI 85
